Calls of active or inactive are those of the source. How the source made its calls: active means hit-call score of the fitted dose curve at least 0.9, where 1 is the maximum; inactive means score below 0.9.

Read-out in this experiment: Peroxisomal acyl-coenzyme A oxidase 1 (ACOX1) gene, ACOX1 (gene 51)
The experiment is described as follows: LTEA_HepaRG_ACOX1: Life Technologies and Expression Analysis (LTEA) Assay for Peroxisomal acyl-coenzyme A oxidase 1 (ACOX1) gene using HepaRG (AID 2283467). The note with it: mRNA level, 48 h; actives raise or lower the signal. As for the experimental part: LTEA_HepaRG is a cell based, multiplexed-readout assay that uses HepaRG, a human liver cell line, with measurements taken at 48 hours after chemical dosing on a 96-well plate.LTEA_HepaRG_ACOX1 is one of 102 assay component(s) measured in the LTEA HepaRG cell culture assay. It is a marker of Steatosis.Data from the assay component LTEA_HepaRG_ACOX1 was analyzed into 1 endpoint. This assay endpoint, LTEA_HepaRG_ACOX1, was analyzed with bidirectional fitting relative to DMSO as the negative control and baseline of activity. Using a type of inducible reporter, measures of mRNA induction for gain or loss-of-signal activity can be used to understand regulation of transcription factor activity. To generalize the intended target to other relatable targets, this assay endpoint is annotated to the oxidase intended target family, where the subfamily is steatosis.
A total of 1060 chemcials from the ToxCast library were tested in eight-point concentration-response experiments. Cell culture and cytotoxicity assays were conducted at Thermo Fisher Scientific's Custom Services facility (Madison, WI). A single lot of human HepaRG cells (Thermo Fisher Scientific, Frederick, MD) was used for the cell culture experiments. 96-well format collagen type I coated plates of human HepaRG cells were prepared using established methods. Briefly, cryopreserved HepaRG cells were thawed, plated at a density of approximately 100,000 cells/well in HepaRG Thaw, Plate, and General Purpose media (HPRG770, Thermo Fisher Scientific), and incubated for 48 hours. 0.5% DMSO was selected as vehicle control to balance the requisite need of DMSO in HepaRG cultures to maintain differentiation (for example, baseline metabolism, proportions of hepatocytes vs. cholangiocytes), while enabling further hepatic receptor pathway activation (for example, PXR and CAR) in response to chemical exposure. 48 hours after plating, the culture medium was replaced with HepaRG Serum-Free Incudtion Media. Cells were exposed to each test chemical in duplicate and maintained in CO2 incubators for another 48 hours. Chemical plates were thawed to room temperature and 200x concentrations of treatment groups were prepared. 8-point conentration-reponse curves were made with the highest exposure at 100 uM, followed by half-log dilutions, all in 0.5% DMSO. Each test plate contained variouse controls, induction positive controls (1mM phenobarbital), cytotoxicity positive controls ([…] aflatoxin B1), vehicle controls (0.5% DMSO), and total lysis controls (0.5% DMSO). Cell morphology images were taken using an Essen IncuCyte FLR automated microscope, with six 96-well plates imaged in about 24 minutes. Images were captured and exported and JPEG files. Spent culture media was transfered to black-well plates for the LDH assay, and remaining media was sorted at -80 C for later use. Cells were treated with RLT buffer and frozen until shipped for gene expression analysis. Total RNA was isolated from the cell suspension in 75 uL of Buffer RLT (Qiagen, Germantown, MD 20874) by Quintiles/Expression Analysis (Durham, NC) using a custom isolation procedure. Total RNA from each plate well was transferred to a preamplification plate. Fluidigm's 96.96 Dynamic ArrayTM (Fluidigm, Amsterdam, the Netherlands) technology was used for gene expression analyses by quantitative reverse transcription polymerase chain reaction (qRT-PCR, performed by Quintiles/Expression Analysis, Durham, NC)89. Standard TaqManTM Assays (Applied Biosystems/ThermoFisher Scientific, Foster City, CA) were used to assess the expression of 93 genes selected based on their selectivity and sensitivity to important hepatic receptors known to be modulated by environmental chemicals; importance in human hepatocyte functionality; and hepatotoxicity. […]
As for `O=c1[nH]cc(F)c(=O)[nH]1`, the compound was called inactive.

As for `CCCCCCC(=O)OCC`, the result was inactive.

For `Cc1nc(-c2ccc3c(c2)CCN(CCC2CCC(NC(=O)/C=C/c4ccc(F)cc4)CC2)CC3)no1` (stereo not given), the compound was called inactive.

As for `CC(C)c1ccc(C(=O)N=C(N)N)cc1S(C)(=O)=O`, the AC50 (in general, the midpoint of the concentration-response curve, whichever way the signal moves) was 7.39 µM (active).

In the case of `O=C(OCCCCCOC(=O)c1ccccc1)c1ccccc1`, the call was inactive.

Turning to `Cc1cc(NC(=O)C(=O)O)cc(C)c1Oc1ccc(O)c2c1CCC2`, the call was inactive.

`CCCCCCOCCO`: the outcome was inactive.

Consider `CC1(C)CC(N=C=O)CC(C)(CN=C=O)C1` (stereo not given), for which the outcome was inactive.

Consider `C=CCc1ccc(O)c(OC)c1`, for which the compound was classed as inactive.

On to `CCNc1cccc(C)c1`, for which the outcome was inactive.

Turning to `NCCO`, the call was inactive.

Regarding `Cc1cc(=O)[nH]c(=S)[nH]1`, the result was inactive.

As for `Cc1cccc(Nc2cc(Cl)nc(SCC(=O)O)n2)c1C`, the AC50 was 10.9 µM (active).

In the case of `O=C(O)CCCCC(=O)O`, the result was inactive.

Consider `Cc1ccc(N(C)C)cc1`, for which the compound was called inactive.

Take `COC(=O)c1ccc(O)cc1`: the call was inactive.

As to `CN[C@H]1CC[C@@H](c2ccc(Cl)c(Cl)c2)c2ccc(S(N)(=O)=O)cc21`, the AC50 was 12.2 µM (active).

For `Cc1cccc([N+](=O)[O-])c1C`, the compound was called inactive.

Turning to `O=C(O)Cc1ccccc1Nc1c(Cl)cccc1Cl`, the outcome was inactive.

Consider `C=CCOC(=O)c1ccccc1C(=O)OCC=C`, for which the compound was called inactive.

Take `C[C@]12C=CC(=O)C=C1CC[C@@H]1[C@@H]2C(=O)C[C@@]2(C)[C@H]1CC[C@]2(O)C(=O)CO`: the compound was called inactive.

`COc1ccc(C)cc1N`: the result was inactive.

On to `CC1(C)NC(=O)NC1=O`, for which the compound was called inactive.

With `CC(=O)OC/C=C(\C)CCC=C(C)C`, the compound was classed as inactive.

With `O=C(N[C@@H](Cc1ccccc1)[C@@H](O)C(=O)N1C[C@@H](O)[C@@H](O)C1)c1cc2cc(Cl)ccc2[nH]1`, the call was inactive.

Regarding `COc1cc(S(=O)(=O)O)c(C)cc1N=Nc1c(O)ccc2cc(S(=O)(=O)O)ccc12`, the compound was classed as inactive.

Turning to `Clc1cc(Cl)c(Cl)cc1Cl`, the outcome was inactive.

As for `O=c1c(O)c(-c2ccc(O)c(O)c2)oc2cc(O)cc(O)c12`, the compound was classed as inactive.

Consider `CCCCCCCCCCCC(=O)OC`, for which the outcome was inactive.

Take `CCOc1ccc2c(c1)C(C)=CC(C)(C)N2`: the compound was classed as inactive.

Regarding `Cc1c(C(=O)O)c(O)cc2c1C(=O)c1c(O)c([C@@H]3O[C@H](CO)[C@@H](O)[C@H](O)[C@H]3O)c(O)c(O)c1C2=O`, the compound was called inactive.

Turning to `CC(=O)C(C)=CC1C(C)=CCCC1(C)C` (stereo not given), the compound was classed as inactive.

Consider `CCCCCCCCCCCCCO`, for which the outcome was inactive.

Turning to `O=[N+]([O-])C(CO)(CO)CO`, the call was inactive.

Regarding `Cc1ccc(C)c(C)c1`, the compound was classed as inactive.

`CN1CCCC1=O`: the result was inactive.

In the case of `Cc1ccccc1Cl`, the call was inactive.

Regarding `Nc1ccccc1N`, the AC50 was 62.3 µM (active).

For `CC(=O)OCCOCCOCCOC(C)=O`, the outcome was inactive.

For `NS(=O)(=O)c1cc2c(cc1Cl)NCNS2(=O)=O`, the result was inactive.
